Source: PubChem (National Center for Advancing Translational Sciences (NCATS))
In the library only some 6.5% were active in any assay of this set; here they are far more common.
VACV mCherry inh = vaccinia inhibition (mCherry reporter) | Vaccinia virus mCherry reporter infection, fluorescence | Potency, µM (top dose mostly 36.5 µM), actives largely listed as inhibitors | 310,000 tested, 0.63% active | AID 720579; calls by dose curve; tested in A549 cells; further: nearly all actives have a fitted effect of over 35% in size
HCMV inh = blocks human cytomegalovirus replication. HFF cells, HCMV-luciferase reporter, 72 h; stronger effect = lower value. 410,000 tested, 4.5% active. AID 1259415. activity change, negative = inhibition, % at 57.5 µM; in the data active means activity change below about -60%; inconclusive means no clear call, values can overlap the other calls; inactive means above about -39%
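Compounds were evaluated in HFFs infected with an HCMV luciferase reporter virus (MOI 1 PFU/cell). Luciferase in lysates collected 72 h post infection served as the replication measure.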
VACV Venus inh = vaccinia inhibition (Venus reporter); Vaccinia virus Venus reporter expression, fluorescence; Potency, µM (top dose mostly 36.5 µM), usual class: inhibitors; 330,000 tested, 0.46% active; AID 720580; calls by dose curve; tested in A549 cells; further: nearly all actives have a fitted effect of over 30% in size
FMDV antiviral = antivirals against foot and mouth disease virus. 410,000 tested, 1.2% active. Potency, µM (titrated, usually from 57.9 µM), most hits filed as inhibitors. AID 1159524. FMDV antiviral cell-based qHTS; calls by dose curve; tested in HEK293T cells; further: read-out not given here; nearly all actives have a fitted effect of over 45% in size
Marburg entry inh = Marburg virus entry inhibition. Marburg virus pseudotyped entry inhibition, cell reporter. Potency, µM (series often up to 37.8 µM), actives largely listed as inhibitors. 300,000 tested, 1.8% active. AID 540276; calls by dose curve; tested in HEK293 cells
Lassa entry inh = Lassa virus entry inhibition; Lassa virus pseudotype entry inhibition, cell reporter; Potency, µM (highest dose often 37.9 µM), hits mostly inhibitors; 300,000 tested, 1.2% active; AID 540256; calls by dose curve; tested in HEK293 cells; further: nearly all actives have a fitted effect of over 50% in size
Numbers stand for hits; n = inactive; u = inconclusive; x = no result given; + = active, no number; ! = not confirmed by another sample; [ ] = another dose, or the depositor's remark.

SMILES	VACV mCherry inh	HCMV inh	VACV Venus inh	FMDV antiviral	Marburg entry inh	Lassa entry inh
CCN(CC)c1ccc2c(c1)OC(N)=C(C#N)C2c1cccnc1 (centres undefined)	u	-85	n	u	u	u
Cc1ccc(-c2cn(-c3ccc(SC(F)F)cc3)c3[n+]2CCC3)cc1	n	-98	n	u	u	n
CC(O)(c1ccc(F)c(F)c1)c1nc(-c2ccncc2)cs1 (centres undefined)	n	n	n	n	x	x
CC12CCC(=O)N1C(C(=O)NNC(=O)c1ccccc1Cl)CS2 (centres undefined)	x	-90.4	x	n	x	x
CCCCNc1c(-c2ccc(OC)c(SC3CCCCC3)c2)nc2ccc(C)cn12	10µM	-101!	11µM	22µM	x	x
COc1cccc(CNC(=O)c2c(OC)cc(=O)n3c2CCN(C(=O)c2ccc(C)cc2C)CC3)c1	n	x	n	n	x	x
O=C(CCN1C(=O)/C(=C\c2ccc(F)cc2)SC1=S)Nc1ccc(O)cc1	n	n	n	n	n	n
CCCCCCCC/C=C\CCCCCCCC(=O)NCCc1ccc(O)c(O)c1	n	n	n	u	4.47µM	9.2µM
COc1cc(CN2CCC3(CCC(CNC(=O)c4ccco4)O3)CC2)cc(OC)c1 (centres undefined)	n	x	n	n	x	x
COc1ccc(CNCCC(c2ccc3c(c2)OCO3)c2ccccc2OC)cc1 (centres undefined)	u	-106	u	n	u	u
Cc1nc2ccccc2c(N)c1C(=O)/C=C/c1ccccc1	16µM	-99	u	18µM	u	10µM
CC1(c2ccc3ccccc3c2)NC(=O)N(CC(=O)N2CCN(Cc3ccc(C#N)cc3)CC2)C1=O (centres undefined)	u	x	u	u	0.56µM	u
O=C(Nc1ccc(S(=O)(=O)N2CCCC2)cc1)C1CCN(S(=O)(=O)c2ccc(F)cc2)CC1	n	u	u	u	u	u
CC1CCC(NC(=O)C2c3ccccc3C(=O)N2Cc2cccs2)CC1 (centres undefined)	n	n	n	n	n	3.55µM
CC(C)(O)C#Cc1ccc(N2C(c3ccsc3)=Cc3ccc(F)cc3C2c2c[nH]c3ccccc23)cc1 (centres undefined)	n	-63.5	n	n	x	x
CCc1cc(-c2nnn(CCC3COCCO3)c2CC)ccc1-c1cn(Cc2ccccc2)nn1 (centres undefined)	u	-83.1	u	u	x	x
CCOC(=O)c1ccc(NC(=O)C2CCCN(c3ccc(Sc4ccc(C)cc4)nn3)C2)cc1 (centres undefined)	n	n	n	n	u	6.31µM
CCOc1cc(NC(=O)c2ccccn2)c(OCC)cc1NC(=O)c1ccccc1	n	-64	n	n	n	u
Cc1cc(C)nc(N/C=C(\C#N)C(=O)c2cccc(CSc3ccccc3)c2)n1	n	x	n	x	x	x
Cc1cccc(NC(=O)C2CCN(S(=O)(=O)c3ccc4[nH]c5c(c4c3)CCCCC5)CC2)c1	n	n	n	n	x	n
NC(Cc1ccc(Cl)cc1)c1csc(Nc2ncccn2)n1 (centres undefined)	10µM	n	7.9µM	n	x	x
CC(C)C(NS(=O)(=O)c1cccc2nsnc12)C(=O)Nc1nc2ccc(Cl)cc2s1 (centres undefined)	n	n	u	u	n	x
C=CCOc1nc2sc(C)c(C)c2c(=O)n1-c1ccccc1	x	n	x	n	x	x
Cc1cc(C(=O)OCC(=O)N(C)c2ccccc2)c2ccccc2n1	x	n	x	n	x	x
COc1cccc(C(=O)/C=C/Nc2cccc(O)c2)c1	x	n	x	13µM	u	2.9µM
SMILES	VACV mCherry inh	HCMV inh	VACV Venus inh	FMDV antiviral	Marburg entry inh	Lassa entry inh
COCCCNC(=S)N1CCN(c2nc(-c3ccc(Cl)cc3)cs2)CC1	u	-92.1	u	u	x	x
Cc1ccc(OCC(=O)N2CCc3ccccc3C2)cc1	x	n	x	n	x	x
CCc1c(C)c(C#N)c2[nH]c3ccccc3n2c1=S	n	-101.5	n	u	n	u
O=C(OCc1cc(=O)n2nc(-c3cccs3)sc2n1)c1ccc(F)cc1	n	n	n	n	x	n
COc1ccc(N(CC(=O)NCc2ccccc2OC)S(=O)(=O)c2ccccc2)cc1	n	n	n	n	10µM	n
Nc1nc(Nc2ccccc2)nc(NC2CCCCC2)c1[N+](=O)[O-]	u	-78.6	u	n	u	u
COc1ccc(C(=O)C[n+]2ccccc2C)cc1	n	n	n	n	u	n
CNc1nc2cnc(-c3ccc(OC)c(OC)c3)cc2n1Cc1ccccc1	x	n	x	x	x	x
OC[C@@H](O)C(O)[C@H](O)CO	n	x	n	n	x	x
CC(Oc1cccc(Cl)c1)C(=O)Nc1nc(-c2ccccn2)cs1 (centres undefined)	11µM	-72	u	u	u	u
Cc1ccc(NC(=O)CSc2nnc(-c3ccoc3C)n2CCCN(C)C)cc1Cl	n	n	n	n	u	n
O=C(N=Nc1c(O)[nH]c2ccccc12)c1cccc(S(=O)(=O)Nc2ccccc2Cl)c1	x	-72	x	n	x	x
Cc1cc(SC#N)cc(C)c1NC(=O)CCl	n	-83.2	n	n	n	n
Cc1c(C(=O)OC(C)C)sc(NC(=O)c2cnccn2)c1C(=O)OC(C)C	x	n	x	n	x	x
CCCC1=Nc2cc(C(=O)NC3CCCC3)ccc2Sc2ccc(C)cc21	n[7.34 µM]	-78.7	n[7.34 µM]	n	u	u
CCN(CC)c1ccc(C(=O)n2cnc3ccccc32)cc1	14.1µM	n	u	n	u	u
CC(=O)c1ccc(F)c(-c2cc(C)cc3c2OC(CNC(=O)Cc2ccc4c(c2)OCO4)C3)c1 (centres undefined)	n	x	n	n	x	x
COCCCn1c(SCC(=O)Nc2ccc(C(=O)OC)cc2)nc2ccccc2c1=O	x	n	x	n	n	u
COc1ccc(Nc2ccncc2[N+](=O)[O-])cc1	n	-71.2	n	n	n	x
COc1ccc2c(c1)CC/C(=C\Nc1ccc3c(c1)OCO3)C2=O	n	n	n	x	u	u
Cc1ccc(-c2cc(C(=O)N/N=C/c3c(C)nn(-c4ccccc4)c3C)[nH]n2)cc1	x	-98.5	x	x	n	x
CC(NC(=O)NC(N)=O)(C(F)(F)F)C(F)(F)F	n	n	n	x	n	n
O=C(Nc1cccc(C(F)(F)F)c1)c1ccc2sc([C@H]3C[C@H](O)[C@@H](CO)O3)nc2c1	u	-91	u	20µM	x	x
COc1ccc(C(CNC(=O)CSc2ccc(Br)cc2C)N2CCOCC2)cc1 (centres undefined)	n	n	n	n	n	n
C=CCn1cccc(/C=C/C(=O)c2ccc(C(C)(C)C)cc2)c1=S	u	n	u	25µM	u	16µM
CCOC(=O)NC1(NC(C)C)Oc2ccccc2O1	n	n	n	n	n	n
